The record followed here is PubChem BioAssay (NCATS).

The structures appear in SMILES notation. Inconclusive results are not listed. A number with no mark means an inactive call. The source made the active and inactive calls. The call rests on the fitted dose curve; in most records, active means well fitted curve in the direction sought with a large enough effect; inconclusive means small, poorly fitted or top-dose-only effect, or another doubt; inactive means no such curve, though single readings can be large; an effect the other way counts as inactive or inconclusive.
Potency means the concentration at half of the fitted maximal effect.

The nature of one experiment: Cell Viability - LYMP2-003 (AID 965).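 Further: cells exposed to compounds for 24 h before reading; nearly all actives have a fitted effect of over 50% in size.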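 On activity change, negative = cytotoxicity: 0% = DMSO only and full effect = 92 µM tetraoctylammonium bromide.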 To be noted: LYMP2-003 lymphoblastoid cell viability; series mostly up to 92.2 µM; activity change, negative = cytotoxicity: at the top concentration. The gist of the method:
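Seed 2500 lymphoblastoid cells/well; incubate 5 hr, 37 C; add compounds; incubate 24 hr, 37 C; add CellTiter-Glo, 30 min RT; read luminescence. AC50 from Hill fit.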
On to `Cc1cc(Nc2ccc(O)cc2)ccc1N`, for which the Potency was 50.1 µM (active).
Take `CN(C)c1ccc(C2(c3ccc(N(C)C)cc3)OC(=O)c3cc(N(C)C)ccc32)cc1`: the “activity change, negative = cytotoxicity” value is -6.12%.
As to `CO[C@H]1/C=C/O[C@@]2(C)Oc3c(C)c(O)c4c(O)c(c5c(c4c3C2=O)NC2(CCN(CC(C)C)CC2)N=5)=NC(=O)/C(C)=C\C=C\[C@H](C)[C@H](O)[C@@H](C)[C@@H](O)[C@@H](C)[C@H](OC(C)=O)[C@@H]1C`, the “activity change, negative = cytotoxicity” value was -19%.
Still for that read-out and setting: then `O=C(OCC(COC(=O)c1ccccc1)(COC(=O)c1ccccc1)COC(=O)c1ccccc1)c1ccccc1`, with 1.79%; and `ClC1=C(Cl)C(Cl)(Cl)C(Cl)=C1Cl`, with 25%.
Regarding `CC(=O)Nc1ccc(C(=O)CCl)cc1`, the Potency was 6.31 µM (active).
As for `Nc1ccc2cc3ccccc3cc2c1`, the “activity change, negative = cytotoxicity” value is -5.53%.
The same measure, in the same setting: then `c1ccc2c(c1)-c1cccc3c1c-2cc1ccccc13`, with -0.736%; and `O=C=Nc1ccc(Cc2ccc(N=C=O)cc2)cc1`, with 12.9%.
On the same count and under the same terms, with `O=[N+]([O-])c1cc([N+](=O)[O-])c2ccc(S(=O)(=O)O)cc2c1O` the figure was 14.7%.
With `Cc1cc(O)c(C(C)(C)C)cc1Sc1cc(C(C)(C)C)c(O)cc1C`, the Potency is 31.6 µM (active).
In the case of `CCC(C)Nc1ccc(NC(C)CC)cc1` (stereo not given), the Potency is 10 µM (active).
As to `CNc1ccc(O)cc1`, the Potency was 5.01 µM (active).
Same read-out and setting: then `C=CC(=O)OCCOCCOC(=O)C=C`, with 12.6 µM (active).
For `O=C1OC2(c3cc(Br)c(O)c(Br)c3Oc3c2cc(Br)c(O)c3Br)c2c(Cl)c(Cl)c(Cl)c(Cl)c21`, the “activity change, negative = cytotoxicity” value was -23.2%.
The same measure, in the same setting: then `c1ccc2c(c1)ccc1cc3c(ccc4ccccc43)cc12`, with 14.1%; and `C/C=C1\C(=O)C[C@H]2[C@@H]3CCC4=CC(=O)CC[C@]4(C)[C@H]3CC[C@]12C`, with -29.2%.
Same read-out and setting: with `C=C(C)c1ccccc1` the figure was 2.32%.
With `O=C1OC(O)C(C(Cl)Cl)=C1Cl` (stereo not given), the Potency was 15.8 µM (active).
As for `Cc1ccc(S(=O)(=O)Oc2ccc(N=Nc3ccc(-c4ccc(N=Nc5c(O)ccc6cc(S(=O)(=O)O)cc(S(=O)(=O)O)c56)c(C)c4)cc3C)cc2)cc1`, the “activity change, negative = cytotoxicity” value was -21.6%.

A short description of another experiment: Cell Viability - LYMP2-004 (AID 966). Further: nearly all actives have a fitted effect of over 65% in size.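 On activity change, negative = cytotoxicity: plate controls were DMSO only for no effect and tetraoctylammonium bromide control for full effect.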 To be noted: LYMP2-004 lymphoblastoid cell viability, qHTS; series mostly up to 92.2 µM; activity change, negative = cytotoxicity: at the top concentration. The gist of the method:
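Viable-cell number estimated from ATP luminescence (CellTiter-Glo) in 2500 human lymphoblastoid cells/well after 24 hr at 37 C with compound. AC50 fitted to the standard Hill equation.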
For orientation: Quantitative high-throughput screening tests each substance at several concentrations.
In the case of `Cc1cc(Nc2ccc(O)cc2)ccc1N`, the Potency was 39.8 µM (active).
As for `CN(C)c1ccc(C2(c3ccc(N(C)C)cc3)OC(=O)c3cc(N(C)C)ccc32)cc1`, the “activity change, negative = cytotoxicity” value is -11.4%.
The same measure, in the same setting: then `CO[C@H]1/C=C/O[C@@]2(C)Oc3c(C)c(O)c4c(O)c(c5c(c4c3C2=O)NC2(CCN(CC(C)C)CC2)N=5)=NC(=O)/C(C)=C\C=C\[C@H](C)[C@H](O)[C@@H](C)[C@@H](O)[C@@H](C)[C@H](OC(C)=O)[C@@H]1C`, with -22.4%; and `O=C(OCC(COC(=O)c1ccccc1)(COC(=O)c1ccccc1)COC(=O)c1ccccc1)c1ccccc1`, with 3.84%.
On the same count and under the same terms, then `ClC1=C(Cl)C(Cl)(Cl)C(Cl)=C1Cl`, with 8.76%.
`CC(=O)Nc1ccc(C(=O)CCl)cc1`: the Potency was 3.98 µM (active).
On to `Nc1ccc2cc3ccccc3cc2c1`, for which the “activity change, negative = cytotoxicity” value is 6.11%.
On the same count and under the same terms, then `c1ccc2c(c1)-c1cccc3c1c-2cc1ccccc13`, with -14.4%.
Same read-out and setting: with `O=C=Nc1ccc(Cc2ccc(N=C=O)cc2)cc1` the figure was 2.92%; with `O=[N+]([O-])c1cc([N+](=O)[O-])c2ccc(S(=O)(=O)O)cc2c1O`, 4.43%.
For `Cc1cc(O)c(C(C)(C)C)cc1Sc1cc(C(C)(C)C)c(O)cc1C`, the Potency was 31.6 µM (active).
The same measure, in the same setting: with `CCC(C)Nc1ccc(NC(C)CC)cc1` (stereo not given) the figure was 6.31 µM (active); with `CNc1ccc(O)cc1`, 5.01 µM (active).
Still for that read-out and setting: then `C=CC(=O)OCCOCCOC(=O)C=C`, with 10 µM (active).
As to `c1ccc2c(c1)ccc1cc3c(ccc4ccccc43)cc12`, the “activity change, negative = cytotoxicity” value was 20.4%.
The same measure, in the same setting: with `C=C(C)c1ccccc1` the figure was 7.81%.
Turning to `O=C1OC(O)C(C(Cl)Cl)=C1Cl` (stereo not given), the Potency is 12.6 µM (active).

A short description of a further experiment: Cell Viability - LYMP2-005 (AID 967).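 Further: cells exposed to compound for 24 h at 37 °C.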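 On activity change, negative = viability loss: plate controls were DMSO only for no effect and 92 µM tetraoctylammonium bromide control for full effect.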 To be noted: LYMP2-005 lymphoblastoid cell viability; series mostly up to 92.2 µM; activity change, negative = viability loss: at the top concentration. The gist of the method:
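Acute cytotoxicity is scored as a concentration-dependent drop in intracellular ATP in human lymphoblastoid LYMP2-005 cells after 24 h compound treatment. ATP is quantified by luciferase luminescence, and AC50 is derived by Hill-equation modelling.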
As to `Cc1cc(Nc2ccc(O)cc2)ccc1N`, the Potency is 39.8 µM (active).
In the case of `O=C(OCC(COC(=O)c1ccccc1)(COC(=O)c1ccccc1)COC(=O)c1ccccc1)c1ccccc1`, the “activity change, negative = viability loss” value was -0.208%.
Same read-out and setting: then `ClC1=C(Cl)C(Cl)(Cl)C(Cl)=C1Cl`, with -0.175%; and `Nc1ccc2cc3ccccc3cc2c1`, with -7.8%.
The same measure, in the same setting: with `c1ccc2c(c1)-c1cccc3c1c-2cc1ccccc13` the figure was -40.8%; with `O=C=Nc1ccc(Cc2ccc(N=C=O)cc2)cc1`, -18.7%.
On the same count and under the same terms, with `O=[N+]([O-])c1cc([N+](=O)[O-])c2ccc(S(=O)(=O)O)cc2c1O` the figure was 4.3%.
In the case of `CCC(C)Nc1ccc(NC(C)CC)cc1` (stereo not given), the Potency is 6.31 µM (active).
For the molecule `CNc1ccc(O)cc1`, the Potency is 5.01 µM (active).
The same measure, in the same setting: then `C=CC(=O)OCCOCCOC(=O)C=C`, with 10 µM (active).
As for `O=C1OC2(c3cc(Br)c(O)c(Br)c3Oc3c2cc(Br)c(O)c3Br)c2c(Cl)c(Cl)c(Cl)c(Cl)c21`, the “activity change, negative = viability loss” value is -59.3%.
Still for that read-out and setting: then `c1ccc2c(c1)ccc1cc3c(ccc4ccccc43)cc12`, with 12.6%; and `C/C=C1\C(=O)C[C@H]2[C@@H]3CCC4=CC(=O)CC[C@]4(C)[C@H]3CC[C@]12C`, with -23.9%.
Still for that read-out and setting: then `C=C(C)c1ccccc1`, with 29.7%.
As for `O=C1OC(O)C(C(Cl)Cl)=C1Cl` (stereo not given), the Potency is 15.8 µM (active).

The next experiment can be described thus: Cell Viability - LYMP2-009 (AID 968).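 Further: cells exposed to compound for 24 h at 37 °C; nearly all actives have a fitted effect of over 55% in size.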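 On activity change, negative = viability loss: 0% = DMSO alone and the full-kill end = tetraoctylammonium bromide at 92 µM.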 To be noted: LYMP2-009 lymphoblastoid cell viability; series mostly up to 92.2 µM; activity change, negative = viability loss: at the top concentration.
As to `Cc1cc(Nc2ccc(O)cc2)ccc1N`, the Potency was 50.1 µM (active).
For the molecule `CN(C)c1ccc(C2(c3ccc(N(C)C)cc3)OC(=O)c3cc(N(C)C)ccc32)cc1`, the “activity change, negative = viability loss” value is 0.56%.
The same measure, in the same setting: with `CO[C@H]1/C=C/O[C@@]2(C)Oc3c(C)c(O)c4c(O)c(c5c(c4c3C2=O)NC2(CCN(CC(C)C)CC2)N=5)=NC(=O)/C(C)=C\C=C\[C@H](C)[C@H](O)[C@@H](C)[C@@H](O)[C@@H](C)[C@H](OC(C)=O)[C@@H]1C` the figure was -29.1%; with `O=C(OCC(COC(=O)c1ccccc1)(COC(=O)c1ccccc1)COC(=O)c1ccccc1)c1ccccc1`, 1.69%.
For the molecule `CC(=O)Nc1ccc(C(=O)CCl)cc1`, the Potency is 6.31 µM (active).
Regarding `Nc1ccc2cc3ccccc3cc2c1`, the “activity change, negative = viability loss” value was -12.8%.
Still for that read-out and setting: with `c1ccc2c(c1)-c1cccc3c1c-2cc1ccccc13` the figure was -7.98%; with `O=C=Nc1ccc(Cc2ccc(N=C=O)cc2)cc1`, -3.21%; with `O=[N+]([O-])c1cc([N+](=O)[O-])c2ccc(S(=O)(=O)O)cc2c1O`, -15%.
On to `Cc1cc(O)c(C(C)(C)C)cc1Sc1cc(C(C)(C)C)c(O)cc1C`, for which the Potency is 50.1 µM (active).
Same read-out and setting: then `CCC(C)Nc1ccc(NC(C)CC)cc1` (stereo not given), with 3.98 µM (active); and `CNc1ccc(O)cc1`, with 6.31 µM (active).
On to `C=CC(=O)OCCOCCOC(=O)C=C`, for which the Potency is 20 µM (active).
With `Oc1ccc2cc(SSc3ccc4cc(O)ccc4c3)ccc2c1`, the Potency is 50.1 µM (active).
Take `c1ccc2c(c1)ccc1cc3c(ccc4ccccc43)cc12`: the “activity change, negative = viability loss” value was -2.27%.
On the same count and under the same terms, with `C/C=C1\C(=O)C[C@H]2[C@@H]3CCC4=CC(=O)CC[C@]4(C)[C@H]3CC[C@]12C` the figure was -27%; with `C=C(C)c1ccccc1`, -10.6%.
In the case of `O=C1OC(O)C(C(Cl)Cl)=C1Cl` (stereo not given), the Potency was 25.1 µM (active).
